40 molecules from PubChem BioAssay (EPA / NIEHS) can be followed below.

Each structure is given as a SMILES string. Calls of active or inactive are those of the source. How the source made its calls: active means hit-call score of the fitted dose curve at least 0.9, where 1 is the maximum; inactive means score below 0.9.

Read-out in this test: CD38, CD38 (gene 952)
Briefly: BSK_SAg_CD38: BioMAP Diversity Plus: SAg Assay for CD38 Biomarker Activity (AID 2283087). The note with it: primary human HUVEC with PBMC; actives raise or lower the signal. On the procedure:
BSK_SAg is a cell-based, multiplexed-readout assay that uses umbilical vein endothelium and peripheral blood mononuclear cells, a human vascular primary cell co-culture, with measurements taken at 24 hours after chemical dosing in a 96-well plate.BSK_SAg_CD38 is one of 10 assay component(s) measured or calculated from the BSK_SAg assay. It is designed to make measurements of enzyme-linked immunosorbent assay, a form of binding reporter, as detected with fluorescence intensity signals by Enzyme-linked immunosorbent assay technology.Data from the assay component BSK_SAg_CD38 was analyzed into 1 assay endpoint. This assay endpoint, BSK_SAg_CD38, was analyzed with bidirectional fitting relative to DMSO as the negative control and baseline of activity. Using a type of binding reporter, gain or loss-of-signal activity can be used to understand changes in the signaling as they relate to the gene CD38. Furthermore, this assay endpoint can be referred to as a primary readout, because this assay has produced multiple assay endpoints where this one serves a signaling function. To generalize the intended target to other relatable targets, this assay endpoint is annotated to the cytokine intended target family, where the subfamily is other cytokine.
The levels of cell surface (or secreted, indicated by the prefix "s") biomarker endpoints were measured by ELISA. Overt cytotoxicity to cells in confluent adherent cultures (all systems other than the BT system) was assessed by measuring total protein levels using sulforhodamine B (SRB) staining in parallel cultures at the time of biomarker measurements, indicated as SRB endpoints. For proliferation assays for adherent cell types, individual cell types are cultured at sub-confluence and relative cell numbers quantified by SRB staining at time points optimized for each system (48 h: 3C and CASM3C systems; 72 h: BT and HDF3CGF systems; 96 h: SAg system). SRB was performed by staining cells with 0.1% SRB after fixation with 10% TCA and reading wells at 560 nm.Viability and proliferation of PBMC (T cells) was quantified by Alamar Blue reduction for the SAg and BT systems. For PBMC viability (referred to as PBMC Cytotoxicity within the assay endpoint names), cells were plated (75,000/well in a 96-well plate) and then chemical samples added for 1 h before addition of activators, SEB and TSST-1 (20 ng/mL final concentration each). Cells were incubated for 90 h. Then, Alamar Blue (20 uL/well) (Invitrogen, Cat DAL1100) was added for 6 h, and the plates were read with a fluorescence microplate reader at 546/580 nm (excitation/emission). For PBMC proliferation, cells were plated and activated as above but incubated for only 16 h prior to addition of Alamar Blue. Plates were read after 6 h.
In general, AC50 refers to the midpoint of the concentration-response curve, whichever way the signal moves. Consider `CCCCCCCCCCCC[N+](C)(C)C`, for which the AC50 is 17.4 µM (active). The same measure, in the same setting: under `CCCCCCCC[Si](OCC)(OCC)OCC` stands 20 µM (active). For the molecule `Oc1ccc2ccccc2c1`, the outcome was inactive. Same read-out and setting: then `C[C@]12CC[C@@H]3c4ccc(O)cc4CC[C@H]3[C@@H]1CC[C@H]2O`, with “inactive”; and `CCCCCc1ccc(N)cc1`, with “inactive”. On to `O=C(Nc1ccc(Cl)cc1)Nc1ccc(Cl)c(Cl)c1`, for which the AC50 is 2.11 µM (active). On the same count and under the same terms, under `CCN(CC)C(=O)c1cc(S(=O)(=O)Cc2ccccc2)c(N2CCC(c3ccccc3)CC2)cc1N(CC)CCN(C)C` stands 9.58 µM (active). Take `O=C(O)Cc1cc(I)c(Oc2ccc(O)c(I)c2)c(I)c1`: the outcome was inactive. Regarding `CCCC(=O)OCCC(C)C`, the result was inactive. Still for that read-out and setting: then `O=CCCCC=O`, with “inactive”; and `COCC(C)OCC(C)OCC(C)O` (stereo not given), with “inactive”.

In the case of `CCCCCCCCCCCO`, the result was inactive. With `CCOC(=O)O[C@H](C)OC(=O)c1ccc2c(c1)cc(C(=O)NC1CCN(C(C)C)CC1)n2Cc1cc(-c2ccc(Cl)s2)on1`, the AC50 was 7.17 µM (active).

Turning to `CC1=CC(=O)/C(=C(/C)O)C(=O)O1`, the outcome was inactive. Same read-out and setting: under `OCCO` stands “inactive”.

Consider `O=c1c(-c2ccc(O)cc2)coc2cc(O)cc(O)c12`, for which the AC50 was 25.1 µM (active). As to `CC[C@H](NC(=O)c1cc(F)ccc1NS(=O)(=O)c1cccc2cccnc12)c1ccccc1`, the result was inactive.

On to `CC(C)(C)c1cc(/C=C2\SC(N)=NC2=O)cc(C(C)(C)C)c1O`, for which the AC50 was 12.2 µM (active). Consider `Oc1ccccc1`, for which the result was inactive. With `CC[C@@H]1C[C@H](N(Cc2cc(C(F)(F)F)cc(C(F)(F)F)c2)C(C)=O)c2cc(C(F)(F)F)ccc2N1C(=O)OC(C)C`, the result was inactive. On to `O=c1ccc2ccccc2o1`, for which the outcome was inactive. `CC1(C)NC(=O)N(c2ccc([N+](=O)[O-])c(C(F)(F)F)c2)C1=O`: the outcome was inactive. Take `CCN(Cc1cccnc1)C(=O)c1cccc(Cl)c1[C@]1(C)C(=O)N(Cc2ccc(OC)cc2OC)c2ccc(Cl)cc21`: the AC50 was 8.35 µM (active). Regarding `Cc1cc(F)ccc1-c1cc(N2CC[C@@H](O)[C@H]2CO)ncc1N(C)C(=O)C(C)(C)c1cc(C(F)(F)F)cc(C(F)(F)F)c1`, the AC50 is 10.2 µM (active).

As for `CN1C(=O)N(c2ccccc2Br)Cc2cnc(Nc3ccc4c(c3)OCC(CO)O4)nc21` (stereo not given), the AC50 is 2.36 µM (active). With `CCO[Si](CCCNC(N)=O)(OCC)OCC`, the outcome was inactive. With `O=C1c2ccccc2C(=O)N1CCc1noc(-c2ccc(CN3CCCCCC3)s2)n1`, the outcome was inactive. Same read-out and setting: then `O=C(O)c1ccccc1C(=O)OCc1ccccc1`, with “inactive”; and `Cc1cn([C@H]2C[C@H](N=[N+]=[N-])[C@@H](CO)O2)c(=O)[nH]c1=O`, with “inactive”; and `O=C(O)Cn1c(=O)n(Cc2ccc(Br)cc2F)c(=O)c2ccc(Cl)cc21`, with “inactive”. Regarding `CC(C)(C)c1csc(-c2cc3cc(OCc4ccccc4CC(=O)O)ccc3o2)n1`, the AC50 was 17.9 µM (active). Consider `c1ccc(C[n+]2cccc3ccccc32)cc1`, for which the result was inactive. Consider `CO[C@H]1/C=C/O[C@@]2(C)Oc3c(C)c(O)c4c(O)c(c(/C=N/N5CCN(C)CC5)c(O)c4c3C2=O)NC(=O)/C(C)=C\C=C\[C@H](C)[C@H](O)[C@@H](C)[C@@H](O)[C@@H](C)[C@H](OC(C)=O)[C@@H]1C`, for which the result was inactive.

Take `CC(O)CC(C)(C)O` (stereo not given): the result was inactive. Regarding `CN(C)c1ccc(C(=C2C=CC(=[N+](C)C)C=C2)c2ccc(N(C)C)cc2)cc1`, the AC50 was 1.01 µM (active). With `COc1ccc2cc(S(=O)(=O)N[C@H](CC(=O)N[C@H](Cc3ccc(CN4[C@H](C)CCC[C@@H]4C)cc3)C(=O)N(C)C(C)C)c3ccc4c(c3)OCO4)ccc2c1`, the AC50 was 26.2 µM (active). Turning to `CCCCCCCCOc1ccc(C(=O)c2ccccc2)c(O)c1`, the AC50 is 15.7 µM (active). In the case of `O=C1O[C@H]([C@@H](O)CO)C(O)=C1O`, the outcome was inactive. Same read-out and setting: under `CC(C)(O)c1ccc(CNC(=O)c2cccnc2Oc2ccc3nonc3c2)cc1` stands “inactive”; under `OC12N=C(c3ccccc3)SC1Cc1cc(Cl)ccc12` (stereo not given), “inactive”.
